Holding throughout (experiment): NCI-60 one-dose screen, 48 h (100 = growth as untreated, 0 = no growth, -100 = all killed)
The subject of one test is UACC-62 melanoma. The following applies: 10 µM unless noted.
The test system of a further test is TK-10 renal. The following applies: 10 µM unless noted.
The next test deals with MCF7 breast. Particulars: 10 µM unless noted.
In a further test the test system is A549/ATCC NSCLC. Particulars: 10 µM unless noted.
The test system of the next test is 786-0 renal. Particulars: 10 µM unless noted.
Another test deals with DU-145 prostate. Particulars: 10 µM unless noted.
Another test concerns SF-268 CNS. Particulars: 10 µM unless noted.
The next test concerns SF-539 CNS. The following applies: 10 µM unless noted.
A further test deals with HCT-15 colon. Particulars: 10 µM.
For the next test, the system named is SNB-75 CNS. The following applies: 10 µM unless noted.
In another test the test system is SNB-19 CNS. Particulars: 10 µM unless noted.
The next test deals with SN12C renal. Particulars: 10 µM unless noted.
The subject of another test is ACHN renal. Particulars: 10 µM unless noted.
For another test, the system named is HL-60(TB) leukemia. Particulars: 10 µM unless noted.
The subject of the next test is OVCAR-8 ovarian. The following applies: 10 µM unless noted.
A further test concerns OVCAR-5 ovarian. The following applies: 10 µM unless noted.
The test system of the next test is OVCAR-3 ovarian. Particulars: 10 µM unless noted.
The next test relates to NCI/ADR-RES ovarian. Particulars: 10 µM unless noted.
A further test concerns T-47D breast. The following applies: 10 µM unless noted.
The next test relates to MDA-MB-435 melanoma. The following applies: 10 µM unless noted.

Several values for one entry are separate records, joined by “and”; a condition that tells them apart may be missing. Equal entries are not always repeated. Compounds without any hit were thinned out: in the full panel of roughly 83,000, 20% have a hit.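 Note: values are percent growth. 100 is the growth of untreated cells, values between 100 and 0 indicate rising inhibition; between -100 and 0 indicates cell death.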 Activity calls are given as the source filed them. How the source made its calls: active means growth percent below 10; inactive means the rest.

Consider `O=C1NC(=O)C(CCC(=O)c2cccc3ccccc23)C(=O)N1`, for which the growth was 77.1% [100 µM] (inactive) and 44.6% [100 µM] (inactive) in the test with UACC-62 melanoma; 106% [100 µM] (inactive) and 8.08% [100 µM] (active) in the test on TK-10 renal; 91% [100 µM] (inactive) and 51.9% [100 µM] (inactive) in the test on MCF7 breast.

In the case of `O=C(O)CN1C(=O)C(Cc2ccccc2)N=C(c2cccc(O)c2)c2ccccc21` (stereo unspecified), the growth in the test with UACC-62 melanoma was 90.1% [30 µM] (inactive); in the test on TK-10 renal it was 96% [30 µM] (inactive); with MCF7 breast, 79% [30 µM] (inactive).

As to `CCOC(=O)C1(c2ccccc2)CCN(CC(=O)c2ccc(NC(C)=O)cc2)CC1`, the growth in the test on A549/ATCC NSCLC was 95% (inactive); in the test on 786-0 renal it was 110% (inactive); in the test with DU-145 prostate, 123% (inactive); with SF-268 CNS it was 116% (inactive); in the test on SF-539 CNS, 113% (inactive); in the test with HCT-15 colon it was 108% (inactive). Besides, the growth was 114% (inactive) in the test with SNB-75 CNS; 102% (inactive) in the test on SNB-19 CNS; 94% (inactive) in the test with UACC-62 melanoma; 93.2% (inactive) with SN12C renal; 96.4% (inactive) in the test on TK-10 renal; 96% (inactive) with ACHN renal. The growth in the test on HL-60(TB) leukemia was 111% (inactive); in the test on OVCAR-8 ovarian, 110% (inactive); with OVCAR-5 ovarian it was 100% (inactive); in the test with OVCAR-3 ovarian it was 128% (inactive); in the test on NCI/ADR-RES ovarian it was 107% (inactive); with T-47D breast, 88.2% (inactive). Besides, the results for the growth in the test on MDA-MB-435 melanoma and in the test on MCF7 breast were 106% (inactive) and 107% (inactive), respectively.

As for `CN1C(=O)C(CCC(=O)O)N=C(c2cccc(O)c2)c2ccccc21` (stereo unspecified), the growth in the test with UACC-62 melanoma is 82% [30 µM] (inactive); in the test with TK-10 renal, 113% [30 µM] (inactive); in the test on MCF7 breast it was 89% [30 µM] (inactive).

Turning to `CNC(=O)c1cc(Oc2ccc3c(c2)sc2nc(-c4ccc(N)cc4)cn23)ccn1`, in the test on HL-60(TB) leukemia, the growth was 2.04% (active).

For the compound `COc1ccc(C/C(=C(\C)c2ccc(OCCN3CCCC3)cc2)c2ccc(OCCN3CCCC3)cc2)cc1`, the growth in the test on HL-60(TB) leukemia is -58.1% (active).

With `CC12CC3OC(=O)C1COC14OC5(C2C1=O)C(O)(CCC1C4CC2OC24CC=CC(=O)C14C)C(=O)OC35C` (stereo unspecified), the growth with UACC-62 melanoma was -79.6% [100 µM] (active) and -94.2% [100 µM] (active); in the test with TK-10 renal, 4.16% [100 µM] (active) and -100% [100 µM] (active); with MCF7 breast it was -49.7% [100 µM] (active) and -85% [100 µM] (active).

Consider `CC(=O)O[C@H]1CC[C@]2(C)[C@H]3CC=C4[C@@H]5CC(C)(C)CC[C@]5(C(=O)N5CCN(CCC#N)CC5)CC[C@@]4(C)[C@]3(C)CC[C@H]2C1(C)C`, for which the growth with HL-60(TB) leukemia was 12.9% (inactive).

On to `NC(=O)CN1C(=O)C(Cc2ccccc2)N=C(c2cccc(O)c2)c2ccccc21` (stereo unspecified), for which the growth was 97.8% [30 µM] (inactive) with UACC-62 melanoma, 102% [30 µM] (inactive) in the test on TK-10 renal and 96.4% [30 µM] (inactive) in the test with MCF7 breast.

As to `Cn1cc(-c2ccc3cc(-c4ccc(CC(=O)Nc5cc(C(C)(C)C)nn5C)cc4)cnc3c2)cn1`, the growth in the test on HL-60(TB) leukemia is 25.2% (inactive).

Consider `CC(=O)OC1CCC2(C)C(=CCC3C4CC(CN5CC5)C(=O)C4(C)CCC32)C1` (stereo unspecified), for which the growth was 94.1% (inactive) in the test with A549/ATCC NSCLC; 87.9% (inactive) with 786-0 renal; 80.8% (inactive) with DU-145 prostate; 101% (inactive) with SF-268 CNS; 98.1% (inactive) with SF-539 CNS; 89.7% (inactive) in the test on HCT-15 colon. For the same compound, the growth with SNB-75 CNS was 93.9% (inactive); in the test on SNB-19 CNS, 98.4% (inactive); in the test on UACC-62 melanoma, 94.4% (inactive); in the test with SN12C renal, 99.6% (inactive); in the test with TK-10 renal, -12.1% (active); in the test on ACHN renal, 76.4% (inactive). In addition, the growth is 64.2% (inactive) with HL-60(TB) leukemia; 85% (inactive) in the test on OVCAR-8 ovarian; 97.7% (inactive) in the test on OVCAR-5 ovarian; 112% (inactive) in the test with OVCAR-3 ovarian; 101% (inactive) in the test on NCI/ADR-RES ovarian; -11.8% (active) in the test with T-47D breast. In addition, the growth is 90.4% (inactive) with MDA-MB-435 melanoma and 15.5% (inactive) in the test with MCF7 breast.

For `C[n+]1cccc(NC(=O)c2ccc3ccc4ccc(C(=O)Nc5ccc[n+](C)c5)nc4c3n2)c1`, in the test with HL-60(TB) leukemia, the growth is 61.4% (inactive).

With `Cc1nn(-c2ccccc2)c2nc(Cl)c(C=O)c(-c3ccccc3)c12`, in the test with HL-60(TB) leukemia, the growth is 95.8% (inactive).

As for `CSc1ccc2c(c1)c(CCN)c(C)n2Cc1ccc(Cl)c(Cl)c1`, the growth with HL-60(TB) leukemia is -69.9% (active).

Turning to `Cc1c2cnccc2c(C)c2c1oc1ccccc12`, the growth in the test with HL-60(TB) leukemia is 61.8% (inactive).

For the compound `CCOP(=O)(OCC)Oc1ccc(Sc2ccc(OP(=O)(OCC)OCC)cc2)cc1`, the growth was 97.5% (inactive) in the test on A549/ATCC NSCLC; 92.6% (inactive) in the test with 786-0 renal; 103% (inactive) in the test on DU-145 prostate; 100% (inactive) in the test with SF-268 CNS; 104% (inactive) in the test on SF-539 CNS; 107% (inactive) in the test on HCT-15 colon. The growth with SNB-75 CNS was 95% (inactive); in the test with SNB-19 CNS it was 100% (inactive); with UACC-62 melanoma, 111% (inactive); with SN12C renal it was 101% (inactive); in the test on TK-10 renal it was 107% (inactive); in the test on ACHN renal, 115% (inactive). Besides, the growth in the test with HL-60(TB) leukemia is 96% (inactive); in the test on OVCAR-8 ovarian, 99.8% (inactive); in the test with OVCAR-5 ovarian, 105% (inactive); in the test on OVCAR-3 ovarian, 111% (inactive); in the test with NCI/ADR-RES ovarian it was 93.7% (inactive); in the test on T-47D breast, 97.9% (inactive). The growth with MDA-MB-435 melanoma is 96.8% (inactive); in the test on MCF7 breast it was 118% (inactive).

For `C/C=C1\CN2CCC34c5ccccc5N(C)C35OCC4(C(=O)OC)C1CC25` (stereo unspecified), the growth is 82.9% [100 µM] (inactive) and -86% [100 µM] (active) in the test on UACC-62 melanoma; 80.6% [100 µM] (inactive) and 13.9% [100 µM] (inactive) with TK-10 renal; 77% [100 µM] (inactive) and -100% [100 µM] (active) in the test on MCF7 breast.
